Test results: PubChem BioAssay (NCATS)
Results filed as inconclusive are left out. Calls of active or inactive are those of the source. Calls come from the whole dose curve; as a rule, active = well fitted inhibition curve with a large enough effect; inconclusive = small, poorly fitted or top-dose-only effect; inactive = flat fitted curve, though single readings scatter.

These compounds were tested against Aldehyde dehydrogenase, mitochondrial (Homo sapiens) (UniProt P05091) (assay: qHTS for Inhibitors of the Aldehyde Dehydrogenase Family (ALDH2) Primary screen (AID 2061308;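 note: plate controls were vehicle for no effect and reference inhibitor for full effect; nearly all actives have a fitted effect of over 55% in size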)). Conditions: ALDH2 enzyme inhibition qHTS, 1536-well; series mostly up to 56 µM; activity change, negative = inhibition: at the top concentration.
`O=S(=O)(Nc1cccc2ccncc12)c1ccc(NCc2cccc(Cl)c2O)cc1` was tested, and the “activity change, negative = inhibition” value was -15.5% (inactive). For `COC1C(O)C(C)OC(OC2C(CO)O[C@@H](O[C@@H]3CC4CCC5C(CC[C@]6(C)[C@@H](C7=CC(=O)OC7)CC[C@]56O)[C@@]4(C)[C@H](OC(C)=O)C3)C(O)C2O)C1O` (stereo not given in full), the “activity change, negative = inhibition” value was 5.32% [at 16.9 µM] (inactive). `C=C(CO)[C@@]12O[C@@H]1[C@@]1(C)C(=CC2=O)CC[C@@H](O)[C@@H]1C` was tested, and the “activity change, negative = inhibition” value was 3.05% (inactive). `CC[C@H](C)[C@H](NC(=O)[C@H]1CCCCN1C)C(=O)N(COC(=O)CC(C)C)[C@H](C[C@@H](OC(C)=O)c1nc(C(=O)N[C@@H](Cc2ccc(O)cc2)C[C@H](C)C(=O)O)cs1)C(C)C` was tested, and the activity change, negative = inhibition was -2.41% [at 1.12 µM] (inactive). `CO[C@@H]1[C@H](O)[C@@H](O[C@@H]2C[C@H]3CC[C@@H]4C(CC[C@]5(C)[C@@H](C6=CC(=O)OC6)CC[C@]45O)[C@@]3(C)[C@H](O)C2)O[C@H](C)[C@@H]1O[C@@H]1O[C@H](CO)[C@@H](O)[C@H](O)[C@H]1O` (stereo not given in full) was tested, and the “activity change, negative = inhibition” value was -1.47% [at 16.9 µM] (inactive). `Cc1cccc(NC(=O)N[C@H]2CN(C)c3ccccc3C(c3ccccc3)=N2)c1` was tested, and the “activity change, negative = inhibition” value was -2.12% (inactive). For `C#C[C@]1(O)CC[C@H]2[C@@H]3CC[C@H]4Cc5nc6nc7ccccc7n6cc5C[C@]4(C)[C@H]3CC[C@@]21C`, the “activity change, negative = inhibition” value was -1.17% (inactive). `CCOc1ccc(CCNC(=O)c2ccc(C(=O)c3ccccc3)cc2)cc1OCC` was tested, and the “activity change, negative = inhibition” value was 0.802% (inactive). For `Fc1cc(F)c2c(c1)C1C=CCC1C(c1cccnc1)N2` (stereo not given), the “activity change, negative = inhibition” value was -10.2% (inactive). `CO[C@H]1[C@@H](O)[C@@H](C)O[C@@H](O[C@@H]2C=C3C(OC(C)=O)CC4(O)C(CC[C@]5(C)[C@@H](C6=CC(=O)OC6)CC[C@]45O)[C@@]3(C)CC2)[C@@H]1O` (stereo not given in full) was tested, and the “activity change, negative = inhibition” value was 1.21% [at 16.9 µM] (inactive).
